In PubChem BioAssay (EPA / NIEHS) one finds outcome and AC50 data, which are given here for ten compounds.

Records with an inconclusive call do not appear. The source made the active and inactive calls. How the source made its calls: active means hit-call score of the fitted dose curve at least 0.9, where 1 is the maximum; inconclusive means response in the unintended direction; inactive means score below 0.9.

What is called AC50 is the concentration giving half of the maximal activity seen.

For the experiment, the target named is human Opioid Receptor Mu (Opiate Mu), OPRM1 (gene 4988) (UniProt P35372). Nature of the experiment: NVS_GPCR_hOpiate_mu: NovaScreen (NVS) G Protein-Coupled Receptor Assay for human Opioid Receptor Mu (Opiate Mu) (AID 2283290).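 Further: hits lower bound tracer signal versus DMSO meaning displacement of the ligand.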 As for the experimental part: NVS_GPCR_hOpiate_mu is a biochemical, single-readout assay that uses extracted gene-proteins from CHO in a cell-free assay. Measurements were taken 2.5 hours after chemical dosing in a 96-well plate.NVS_GPCR_hOpiate_mu is one of one assay component(s) measured or calculated from the NVS_GPCR_hOpiate_mu assay. It is designed to make measurements of radioligand binding, a form of binding reporter, as detected with scintillation counting signals by Filter-based radiodetection technology.Data from the assay component NVS_GPCR_hOpiate_mu was analyzed into 1 assay endpoint. This assay endpoint, NVS_GPCR_hOpiate_mu, was analyzed in the positive analysis fitting direction relative to DMSO as the negative control and baseline of activity. Using a type of binding reporter, loss-of-signal activity can be used to understand changes in the binding as they relate to the gene OPRM1. Furthermore, this assay endpoint can be referred to as a primary readout, because the performed assay has only produced 1 assay endpoint. To generalize the intended target to other relatable targets, this assay endpoint is annotated to the gpcr intended target family, where the subfamily is rhodopsin-like receptor.
Sequence of human Opioid Receptor Mu (Opiate Mu), OPRM1 (gene 4988) (P35372 whole entry, looked up): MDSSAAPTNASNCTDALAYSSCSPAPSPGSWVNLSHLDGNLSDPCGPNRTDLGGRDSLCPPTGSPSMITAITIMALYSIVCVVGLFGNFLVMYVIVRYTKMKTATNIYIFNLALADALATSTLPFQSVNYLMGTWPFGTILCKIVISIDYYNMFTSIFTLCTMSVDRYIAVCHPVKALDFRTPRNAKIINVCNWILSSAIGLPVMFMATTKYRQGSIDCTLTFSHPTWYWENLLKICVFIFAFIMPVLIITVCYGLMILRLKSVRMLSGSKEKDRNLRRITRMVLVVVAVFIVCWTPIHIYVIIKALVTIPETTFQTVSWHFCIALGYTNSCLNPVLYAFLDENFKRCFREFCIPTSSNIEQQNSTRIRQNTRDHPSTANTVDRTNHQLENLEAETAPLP
Binding assays used specific radioligands (tritiated, iodinated) with non-radioactive competitive displacement ligands in agonist or antagonist protocols (as indicated) and various reference compounds and inhibitors to titrate specific binding to receptors and transporters. Most enzyme assays (CYPs, kinases, phosphatases, proteases, HDACs) used recombinant protein and specific substrates (fluorescence mostly, some colorimetric and radioactive) and inhibitors, followed by a biochemical separation of substrate and product. All assays for the biochemical HTS were initially run in duplicate at a single concentration (10 uM for CYP450 assays and 25 uM for all others). […] Each assay was run with positive and negative controls, and concurrent controls on every plate. The follow-up (secondary) screen tested active chemical-pairs in concentration series, as well as a few additional assays not tested in the primary screen, some selected negative inactives, and several cases re-run in the concentration series for confirmatory purposes.
With `COP(=S)(OC)SCN1C(=O)c2ccccc2C1=O`, the compound was called inactive.
`O=[N+]([O-])C(Br)(CO)CO`: the outcome was inactive.
In the case of `CCOC(=O)[C@]1(c2ccccc2)Oc2ccccc2[C@@H]1N`, the half-maximal activity concentration (AC50) was 13.1 µM (active).
Still for that read-out and setting: next, `CCCCCCCCn1sccc1=O`: 7.66 µM (active); `O=C(N[C@H](c1ccccc1)[C@@H]1CN2CCC1CC2)c1c(Cl)ccc(C(F)(F)F)c1Cl`: 10.1 µM (active).
`N#CC(Br)(Br)C(N)=O`: the compound was called inactive.
Turning to `[Cl-].[Cl-].[Hg+2]`, the concentration at half-maximal activity (AC50) is 0.197 µM (active).
As to `O=[N+]([O-])c1ccc(Oc2ccc(Cl)cc2Cl)cc1`, the compound was called inactive.
On to `Nc1ccc(Cl)cc1N`, for which the concentration at half-maximal activity (AC50) was 39.5 µM (active).
With `CCC[CH2][Sn]([Cl])([CH2]CCC)[CH2]CCC`, the result was inactive.
